Measured values from PubChem BioAssay (Tox21).
Results filed as inconclusive are left out. Calls of active or inactive are those of the source. Unless noted, the call rests on the fitted dose curve; in most records, active means well fitted curve in the direction sought with a large enough effect in the repeat runs; inconclusive means weak or mixed curves; inactive means no such curve, though single readings can be large; an effect the other way counts as inactive or inconclusive.

How the values were obtained:
[1] = qHTS assay for small molecule agonists of the p53 signaling pathway (AID 651631; calls by dose curve; further: nearly all actives have a fitted effect of over 15% in size)
Procedure, shortened: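 Readout was fluorescence from the LiveBLAzer FRET substrate, applied for 2 h at room temperature after 16 h compound exposure at 37 °C. Cells were the p53RE-bla HCT-116 line, with beta-lactamase driven by p53 response elements.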

[2] = qHTS assay for small molecules that induce genotoxicity in human embryonic kidney cells expressing luciferase-tagged ATAD5 (AID 651632); further: nearly all actives have a fitted effect of over 15% in size
Procedure, shortened: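 Luminescence read-out: after 16 hr compound exposure at 37C, ATAD5-luciferase HEK293T cells received Amplite, 30 min RT, then CCD imaging. A rise in signal marks genotoxic stress.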

[3] = qHTS assay for small molecule agonists of the p53 signaling pathway - cell viability (AID 651633; calls by dose curve; further: series mostly up to about 83 µM; nearly all actives have a fitted effect of over 30% in size)
Procedure, shortened: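 Viability counter-read: CellTiter-Glo luminescence (30 min, room temperature) in the same p53RE-bla plates. These plates had been exposed to compounds for 16 h at 37 C.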

[4] = qHTS assay for small molecules that induce genotoxicity in human embryonic kidney cells expressing luciferase-tagged ATAD5 - cell viability (AID 651634; calls by dose curve; further: nearly all actives have a fitted effect of over 25% in size)
Procedure, shortened: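 HEK293T ATAD5-luc cells, 2,000/well; compound 15.5 hr, 37C/5% CO2; CellTiter-Fluor 30 min, 37C; fluorescence read.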

[5] = qHTS assay for small molecule disruptors of the mitochondrial membrane potential - cell viability (AID 720634; calls by dose curve;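 further: human HepG2 liver cancer cells; series mostly up to about 83 µM; nearly all actives have a fitted effect of over 20% in size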)
Procedure, shortened: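 Luminescence from CellTiter-Glo (ATP content) gave viability in HepG2 cells, read in the same wells as the MMP dye assay after 1 hr compound exposure at 37 C.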

[6] = qHTS assay to test for compound auto fluorescence at 590 nm (red) in HepG2 cells (AID 720674)
Procedure, shortened: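 Red autofluorescence (Ex/Em 540/590 nm, Rose Bengal sodium equivalents) was measured in HepG2 cells, 2,000 per well in MEM plus 10% FBS, plated overnight at 37 C. Readings were taken 1 hr after adding 23 nL compound or DMSO, at 37 C and 5% CO2.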

[7] = qHTS assay to test for compound auto fluorescence at 535 nm (green) in HepG2 cells (AID 720675)
[8] = qHTS assay to test for compound auto fluorescence at 460 nm (blue) in HEK293 cells (AID 720678)
Procedure, shortened: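 Auto fluorescence in the blue band was quantified as triamterene equivalency. HEK293 cells were seeded at 2,000/well, dosed after a 4-5 hr attachment, and kept overnight at 37C before the 405/460 nm reading.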

[9] = qHTS assay to test for compound auto fluorescence at 590 nm (red) in HEK293 cells (AID 720679)
Procedure, shortened: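 Autofluorescence equivalency to Rose Bengal sodium, 540/590nm, in HEK293 cells exposed overnight to 23 nL compound per well.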

[10] = qHTS assay to test for compound auto fluorescence at 535 nm (green) in HEK293 cells (AID 720680)
[11] = qHTS assay to test for compound auto fluorescence at 460 nm (blue) in HEK293 cell free culture (AID 720681)
Procedure, shortened: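 Blue fluorescence (Ex 405/Em 460 nm, triamterene-equivalent) was read immediately after pin transfer of compound or DMSO into medium (DMEM, 10% FBS) without cells.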

[12] = qHTS assay to test for compound auto fluorescence at 535 nm (green) in HEK293 cell free culture (AID 720682)
Procedure, shortened: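 Compounds were pin-transferred into cell-free DMEM with 10% FBS, and green fluorescence was read at excitation 485 nm and emission 535 nm. Intensities were expressed as fluorescein-equivalent values.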

[13] = qHTS assay to test for compound auto fluorescence at 590 nm (red) in HepG2 cell free culture (AID 720684)
Procedure, shortened: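 No cells present: MEM + 10% FBS only. Compound pinned in, red label read (540/590 nm). Activity = fluorescence equivalent to Rose Bengal sodium.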

[14] = qHTS assay to test for compound auto fluorescence at 460 nm (blue) in HepG2 cell free culture (AID 720685)
Procedure, shortened: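 Cell-free plates of MEM plus 10% FBS received 23 nL compound or DMSO vehicle; blue-channel (405/460 nm) intensity scored against triamterene as reference fluorophore.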

[15] = qHTS assay to test for compound auto fluorescence at 535 nm (green) in HepG2 cell free culture (AID 720686)
[16] = qHTS assay to test for compound auto fluorescence at 460 nm (blue) in HepG2 cells (AID 720687)
Procedure, shortened: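 Blue-channel autofluorescence (Ex/Em 405/460 nm, triamterene-equivalent) was measured after 1 hr compound exposure at 37 C, 5% CO2. Cells were HepG2, plated overnight at 37 C in MEM plus 10% FBS.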

[17] = qHTS assay to test for compound auto fluorescence at 590 nm (red) in HEK293 cell free culture (AID 720683)
Procedure, shortened: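 Red-channel autofluorescence of compounds in culture medium (DMEM, 10% FBS), no cells, measured at 540/590 nm. Rose Bengal sodium is the reference fluorophore for equivalence.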

[18] = qHTS assay for small molecule disruptors of the mitochondrial membrane potential (AID 720635); further: potency means the concentration at half of the fitted maximal effect
Procedure, shortened: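 Mitochondrial membrane potential tracked with Mito-MPS dye, red aggregates (ex 540/em 590 nm) against green monomers (ex 490/em 535 nm). Compound treatment 1 hr at 37C, dye 30 min in HepG2.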

[19] = target: Glucocorticoid receptor (Homo sapiens) (UniProt P04150); test: qHTS assay to identify small molecule agonists of the glucocorticoid receptor (GR) signaling pathway (AID 720691; active means well fitted activation curve with a large enough effect in the signal ratio in the repeat runs, not every such curve was filed as active; the % refers to the signal ratio)
Procedure, shortened: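 HeLa GR-bla reporter line; cells pre-incubated 4 h, compound in DMSO 18 h at 37 C; LiveBLAzer B/G FRET substrate 2 h RT; fluorescence intensity read-out.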

[20] = target: Glucocorticoid receptor (Homo sapiens) (UniProt P04150); test: qHTS assay to identify small molecule antagonists of the glucocorticoid receptor (GR) signaling pathway (AID 720692; active means well fitted inhibition curve with a large enough effect in the signal ratio in the repeat runs, not every such curve was filed as active; the % refers to the signal ratio)
Procedure, shortened: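 Read-out: beta-lactamase FRET substrate fluorescence, 2 h at room temperature, in HeLa cells stably carrying a GRE-driven bla reporter. Compounds were co-incubated with 5 nM dexamethasone agonist (final) for 18 h at 37 C.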
On the % scale 0 is the no-effect control and ±100 the full control effect.

Sequence of Glucocorticoid receptor (Homo sapiens) (P04150 whole entry, looked up): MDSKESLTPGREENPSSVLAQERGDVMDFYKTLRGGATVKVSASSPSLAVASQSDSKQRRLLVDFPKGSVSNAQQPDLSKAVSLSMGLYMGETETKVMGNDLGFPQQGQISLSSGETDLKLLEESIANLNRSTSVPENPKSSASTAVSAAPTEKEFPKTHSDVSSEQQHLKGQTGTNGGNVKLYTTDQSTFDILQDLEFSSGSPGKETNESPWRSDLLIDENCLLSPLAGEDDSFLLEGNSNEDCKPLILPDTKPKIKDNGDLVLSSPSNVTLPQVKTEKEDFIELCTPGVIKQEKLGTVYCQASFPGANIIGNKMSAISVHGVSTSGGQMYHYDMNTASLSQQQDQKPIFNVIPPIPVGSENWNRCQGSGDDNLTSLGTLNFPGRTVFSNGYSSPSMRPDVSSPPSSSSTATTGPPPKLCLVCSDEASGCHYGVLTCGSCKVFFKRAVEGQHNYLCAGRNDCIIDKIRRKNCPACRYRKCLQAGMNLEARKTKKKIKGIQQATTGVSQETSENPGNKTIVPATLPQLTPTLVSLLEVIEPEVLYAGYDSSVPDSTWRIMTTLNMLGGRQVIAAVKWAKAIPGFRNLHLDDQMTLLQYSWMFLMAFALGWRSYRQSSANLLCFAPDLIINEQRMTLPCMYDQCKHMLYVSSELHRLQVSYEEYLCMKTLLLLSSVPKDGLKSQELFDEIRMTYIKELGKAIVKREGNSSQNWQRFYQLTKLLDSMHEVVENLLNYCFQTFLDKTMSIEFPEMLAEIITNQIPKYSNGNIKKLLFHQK

CCCCC(CC)COC(=O)COc1ccc(Cl)cc1C (stereo not drawn)
inactive: Potency [1] | Potency [2] | Potency [3] | Potency [4] | Potency [5] | outcome [6] | outcome [7] | Potency [8] | outcome [9] | outcome [10] | Potency [11] | outcome [12] | outcome [13] | Potency [14] | outcome [15] | Potency [16]

CO[C@H]1O[C@H](CO)[C@@H](O)[C@H](O)[C@H]1O
inactive: Potency [1] | Potency [2] | Potency [3] | Potency [4] | Potency [5] | outcome [7] | Potency [8] | outcome [9] | outcome [10] | outcome [12] | outcome [17] | outcome [13] | Potency [14] | outcome [15] | Potency [16]

Fc1c(F)c(F)c(Br)c(F)c1F
inactive: Potency [1] | Potency [2] | Potency [3] | Potency [4] | Potency [5] | Potency [18] | outcome [7] | Potency [8] | outcome [9] | outcome [10] | Potency [11] | outcome [12] | outcome [17] | outcome [13] | Potency [14] | outcome [15] | Potency [16]

CCCCCCCCCCCC[N+](C)(C)CC(=O)[O-]
inactive: Potency [1] | Potency [2] | Potency [3] | Potency [4] | Potency [5] | Potency [18] | outcome [7] | outcome [10] | outcome [12] | outcome [17] | outcome [13] | Potency [14] | outcome [15] | Potency [16] | Potency [19]

Cc1cc(OI)c(C(C)C)cc1-c1cc(C(C)C)c(OI)cc1C
inactive: Potency [1] | Potency [2] | Potency [3] | Potency [4] | Potency [5] | outcome [6] | outcome [7] | Potency [8] | outcome [9] | outcome [10] | Potency [11] | outcome [12] | outcome [17] | outcome [13] | Potency [14] | outcome [15] | Potency [16] | Potency [19]

Cc1ccnc2ccccc12
active: Potency [18] 19.3 µM
inactive: Potency [1] | Potency [2] | Potency [3] | Potency [4] | Potency [5] | outcome [6] | outcome [7] | outcome [9] | outcome [10] | Potency [11] | outcome [12] | outcome [17] | outcome [13] | Potency [14] | outcome [15] | Potency [16] | Potency [19] | Potency [20]

CCOC(=O)/C=C/C(=O)O
inactive: Potency [1] | Potency [2] | Potency [3] | Potency [4] | Potency [5] | Potency [18] | outcome [6] | outcome [7] | Potency [8] | outcome [9] | outcome [10] | outcome [12] | outcome [13] | Potency [14] | outcome [15] | Potency [16]

CN1CCN(CCCN2c3ccccc3Sc3ccc(S(=O)(=O)N(C)C)cc32)CC1
inactive: Potency [1] | Potency [2] | Potency [3] | Potency [4] | Potency [5] | fluorescence, relative to Rose Bengal [6] -0.708% [at 18.6 µM] | fluorescence, % of fluorescein control [7] -0.102% [at 18.6 µM] | fluorescence, % of triamterene [8] 0.42% [at 18.6 µM] | fluorescence, % of fluorescent control [9] 0.005% [at 18.6 µM] | fluorescence, % of fluorescein [10] 0.046% [at 18.6 µM] | activity change [12] 0.0013% [at 18.6 µM] | fluorescence, % of fluorescent control [17] 0.122% [at 18.6 µM] | fluorescence, % of Rose Bengal [13] 0.748% [at 18.6 µM] | fluorescence, % of fluorescent control [14] 0.208% [at 18.6 µM] | fluorescence, % of fluorescein control [15] 0.0675% [at 18.6 µM] | fluorescence, % of fluorescent control [16] 0.123% [at 18.6 µM] | Potency [19]

CCCCCCCCCOC(C)=O
inactive: Potency [1] | Potency [2] | Potency [3] | Potency [4] | Potency [5] | Potency [18] | outcome [6] | outcome [7] | Potency [8] | outcome [9] | outcome [10] | Potency [11] | outcome [12] | outcome [17] | outcome [13] | Potency [14] | outcome [15] | Potency [16] | Potency [19] | Potency [20]

CC(=O)CC(c1ccc([N+](=O)[O-])cc1)c1c(O)c2ccccc2oc1=O (stereo not drawn)
inactive: Potency [1] | Potency [2] | Potency [3] | Potency [4] | Potency [5] | fluorescence, relative to Rose Bengal [6] -0.182% [at 18.6 µM] | fluorescence, % of fluorescein control [7] 0.0036% [at 18.6 µM] | fluorescence, % of triamterene [8] -0.0105% [at 18.6 µM] | fluorescence, % of fluorescent control [9] 0.088% [at 18.6 µM] | fluorescence, % of fluorescein [10] 0.0049% [at 18.6 µM] | fluorescence, % of fluorescent control [11] -0.0081% [at 18.6 µM] | activity change [12] 0.0438% [at 18.6 µM] | fluorescence, % of Rose Bengal [13] 0.571% [at 18.6 µM] | fluorescence, % of fluorescent control [14] -0.0473% [at 18.6 µM] | fluorescence, % of fluorescein control [15] 0.0092% [at 18.6 µM] | fluorescence, % of fluorescent control [16] -0.107% [at 18.6 µM]
active: Potency [18] 7.17 µM

CCOC(=N)CC(=O)OCC
inactive: Potency [1] | Potency [2] | Potency [3] | Potency [4] | Potency [5] | outcome [6] | outcome [7] | Potency [8] | outcome [9] | outcome [10] | Potency [11] | outcome [12] | outcome [17] | outcome [13] | Potency [14] | outcome [15] | Potency [16]

CCCCOC(=O)CCS
inactive: Potency [1] | Potency [2] | Potency [3] | Potency [4] | Potency [5] | outcome [6] | outcome [7] | Potency [8] | outcome [9] | outcome [10] | outcome [12] | outcome [17] | outcome [13] | Potency [14] | outcome [15] | Potency [16] | Potency [19]

CC(C)(C)C(=O)C(Oc1ccc(Cl)cc1)n1ccnc1 (stereo not drawn)
inactive: Potency [1] | Potency [2] | Potency [3] | Potency [4] | Potency [5] | outcome [7] | Potency [8] | outcome [9] | outcome [10] | Potency [11] | outcome [12] | outcome [17] | outcome [13] | Potency [14] | outcome [15] | Potency [16]

COc1ccc(CCC(=O)c2c(O)cc(O[C@@H]3O[C@H](CO)[C@@H](O)[C@H](O)[C@H]3O[C@@H]3O[C@@H](C)[C@H](O)[C@@H](O)[C@H]3O)cc2O)cc1O
inactive: Potency [1] | Potency [2] | Potency [3] | Potency [4] | Potency [5] | Potency [18] | outcome [6] | outcome [7] | Potency [8] | outcome [9] | outcome [10] | Potency [11] | outcome [12] | outcome [13] | Potency [14] | outcome [15] | Potency [16] | Potency [19]
